Activity calls are given as the source filed them. Rule for the calls: active = hit-call score of the fitted dose curve at least 0.9, where 1 is the maximum; inactive = score below 0.9.
What was measured:
[1] = ATG_E_Box_CIS: Attagene CIS-FACTORIAL HepG2 Assay for human Enhancer Box (E-box) (AID 2282936); details: HepG2 E-box cis-reporter transcription, actives raise or lower the signal
Summary of the method: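 Multiplexed CIS reporter system in transiently transfected HepG2 cells measures native transcription factor activity. Reporter RNA after 24 h exposure is profiled by RT-PCR-capillary electrophoresis.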

[2] = ATG_EGR_CIS: Attagene CIS-FACTORIAL HepG2 Assay for human Early Growth Response 1 (EGR1) (AID 2282938); details: HepG2 Attagene CIS-FACTORIAL EGR reporter mRNA; actives raise or lower the signal
Summary of the method: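 Transient transfection of human HepG2 with multiple cis-regulated reporter units, chemical exposure 24 h, total RNA isolated. Reverse transcription, PCR, fluorescent labelling and capillary electrophoresis quantify reporter transcripts; activity fitted bidirectionally against DMSO.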

[3] = ATG_M_19_CIS: Attagene CIS-FACTORIAL HepG2 Assay for M19 Transcription Factor (Internal Marker) (AID 2282939); details: HepG2 Attagene CIS-FACTORIAL M19 internal marker reporter; actives raise or lower the signal
Summary of the method: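 Signals come from fluorescence of labelled reporter-specific PCR fragments resolved by capillary electrophoresis, following 24 h treatment of HepG2 cells transfected with cis-promoter reporter units; activity was fitted in both directions relative to DMSO.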

[4] = ATG_ERE_CIS: Attagene CIS-FACTORIAL HepG2 Assay for Estrogen Response Element (ERE) (AID 2282940); details: HepG2 ERE cis-reporter, Attagene RNA transcript; actives raise or lower the signal
Summary of the method: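 Fluorescence of capillary-separated, FAM-labelled reporter cDNA fragments indicates reporter mRNA levels in HepG2 cells exposed to chemicals for 24 h. Transient transfection with cis-regulated units; data fitted in both directions against DMSO.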

[5] = ATG_Ets_CIS: Attagene CIS-FACTORIAL HepG2 Assay for human Erythroblast Transformation Specific (ETS) (AID 2282941); details: HepG2 ETS cis-reporter transcription, actives raise or lower the signal
Summary of the method: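 Steps: transfect HepG2 with multiple reporter units; treat compound 24 h; isolate RNA, DNase-treat, reverse-transcribe; PCR-amplify, label with 6-FAM, digest with HpaI; separate by capillary electrophoresis. Activity fitted both directions versus DMSO.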

[6] = target: Hepatocyte nuclear factor 3-beta (Homo sapiens) (UniProt Q9Y261); assay: ATG_FoxA2_CIS: Attagene CIS-FACTORIAL HepG2 Assay for human Forkhead box A2 (FOXA2) (AID 2282942); details: HepG2 cis-reporter transcription factor activity, 24 h; actives raise or lower the signal
Summary of the method: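 Transient MRTU transfection of HepG2 liver cells; 24 h treatment; total RNA → oligo(dT) RT → PCR → FAM primer extension → HpaI cut → CE. Bidirectional fit vs DMSO.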

[7] = ATG_FoxO_CIS: Attagene CIS-FACTORIAL HepG2 Assay for human Forkhead box O (FoxO) (AID 2282943); details: HepG2 Attagene cis-reporter, FoxO element, mRNA; actives raise or lower the signal
Summary of the method: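 Values reflect reporter mRNA induction or loss in HepG2 cells 24 h post-dosing, fitted bidirectionally with DMSO as negative control and baseline. Detection used RT-PCR and fluorescence capillary electrophoresis.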

[8] = ATG_GATA_CIS: Attagene CIS-FACTORIAL HepG2 Assay for human GATA Binding Protein (AID 2282944); details: HepG2 GATA cis-element reporter, Attagene multiplex mRNA; actives raise or lower the signal
Summary of the method: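 After transfecting HepG2 cells with multiple cis-regulated reporter units, chemicals are dosed for 24 h; isolated RNA undergoes RT-PCR and fluorescent labeling before capillary electrophoresis, with activity expressed against DMSO.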

[9] = ATG_GLI_CIS: Attagene CIS-FACTORIAL HepG2 Assay for human Zinc Finger Protein GLI1 (AID 2282945); details: HepG2, Attagene cis-factorial reporter mRNA, GLI element; actives raise or lower the signal
Summary of the method: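 HepG2 cells transiently transfected with cis-promoter multiplexed reporter units report endogenous transcription factor activity. After 24 h chemical exposure, reporter mRNA was quantified by RT-PCR, 6-FAM labelling, HpaI digestion and capillary electrophoresis, with bidirectional fitting against DMSO.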

[10] = target: Bile acid receptor (Homo sapiens) (UniProt Q96RI1); assay: ATG_IR1_CIS: Attagene CIS-FACTORIAL HepG2 Assay for human Nuclear Receptor Subfamily 1 Group H Member 4 (NR1H4), IR1 submotif (AID 2282946); details: IR1 reporter transcription, actives raise or lower the signal
Summary of the method: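 Transient MRTU transfection, HepG2; 24 h dosing; RNA → RT-PCR → 6-FAM primer extension → HpaI digest → capillary electrophoresis fluorescence. Gain/loss of signal fitted relative to DMSO.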

[11] = ATG_ISRE_CIS: Attagene CIS-FACTORIAL HepG2 Assay for human Interferon Regulatory Factor 1 (IRF1) binding to an Interferon-Stimulated Response Element (ISRE) (AID 2282948); details: HepG2 ISRE cis-reporter (Attagene), mRNA transcription readout; actives raise or lower the signal
Summary of the method: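 Transfected HepG2 (multiple reporter transcription units, cis elements) dosed 24 h. RNA → oligo(dT) RT → PCR → 6-FAM primer extension → HpaI → CE. DMSO = negative control/baseline.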

[12] = ATG_M_06_CIS: Attagene CIS-FACTORIAL HepG2 Assay for M06 Transcription Factor (Internal Marker) (AID 2282950); details: HepG2 Attagene CIS-FACTORIAL M06 internal marker reporter; actives raise or lower the signal
Summary of the method: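 HepG2 liver cells, 24 h exposure. Reporter transcripts from transfected cis-element constructs quantified by RT-PCR/capillary electrophoresis fluorescence. Bidirectional curve fit against DMSO.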

[13] = target: Hypoxia-inducible factor 1-alpha (Homo sapiens) (UniProt Q16665); assay: ATG_HIF1a_CIS: Attagene CIS-FACTORIAL HepG2 Assay for human Hypoxia Inducible Factor 1 (HIF1A) (AID 2282951); details: HepG2 Attagene cis-factorial HIF1a reporter transcription; actives raise or lower the signal
Summary of the method: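 Transient MRTU transfection of human HepG2 liver cells, 24 h compound treatment, then total RNA isolation, oligo(dT) reverse transcription, PCR amplification, fluorescent labelling and capillary electrophoresis of reporter fragments. Gain or loss relative to DMSO.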

[14] = target: Heat shock factor protein 1 (Homo sapiens) (UniProt Q00613); assay: ATG_HSE_CIS: Attagene CIS-FACTORIAL HepG2 Assay for human Heat Shock Transcription Factor 1 (HSE) (AID 2282953); details: HepG2 HSE cis-reporter, Attagene RNA transcription; actives raise or lower the signal
Summary of the method: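 Endogenous transcription factor activity captured via cis-promoter reporter units transfected into HepG2; treatment lasted 24 h. Fluorescence intensity of reporter fragments analysed with bidirectional curve fitting, DMSO baseline.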

[15] = ATG_MRE_CIS: Attagene CIS-FACTORIAL HepG2 Assay for human Metal Responsive Element (MRE) (AID 2282954); details: HepG2 MRE cis-reporter transcription, Attagene multiplex; actives raise or lower the signal
Summary of the method: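 Step one: transfect HepG2 with cis-regulated reporter units. Step two: dose 24 h. Step three: isolate RNA, RT-PCR, 6-FAM label, HpaI digest, capillary electrophoresis. Fit bidirectionally to DMSO.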

[16] = ATG_PBREM_CIS: Attagene CIS-FACTORIAL HepG2 Assay for human Phenobarbital-responsive Enhancer Module (PBREM) (AID 2282955); details: HepG2 PBREM cis-reporter, Attagene multiplexed transcription; actives raise or lower the signal
Summary of the method: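 Endogenous transcription factors in human liver HepG2 cells drive a PBREM cis-element reporter, whose transcript level after 24 h treatment is quantified by RT-PCR with capillary electrophoresis; activity fitted in both directions against DMSO.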

[17] = ATG_GRE_CIS: Attagene CIS-FACTORIAL HepG2 Assay for human Glucocorticoid Response Elements (GRE) (AID 2282947); details: HepG2 GRE cis-reporter, Attagene multiplex mRNA; actives raise or lower the signal
Summary of the method: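 Following 24 h chemical exposure of transiently transfected HepG2 cells, total RNA was reverse-transcribed and reporter cDNA amplified, fluorescently labelled and sized by capillary electrophoresis. Signal gain or loss was fitted relative to DMSO vehicle.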

[18] = ATG_M_32_CIS: Attagene CIS-FACTORIAL HepG2 Assay for M32 Transcription Factor (Internal Marker) (AID 2282949); details: HepG2 Attagene cis-factorial M32 reporter, mRNA; actives raise or lower the signal;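 note: background control marker of the multiplexed CIS panel rather than a real target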
Summary of the method: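 HepG2 cells transiently transfected with multiplexed cis-regulated reporter units, dosed 24 h. Reporter mRNA quantified by RT-PCR, 6-FAM labelling, HpaI digestion and capillary electrophoresis; bidirectional fit vs DMSO.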

[19] = target: Hepatocyte nuclear factor 6 (Homo sapiens) (UniProt Q9UBC0); assay: ATG_HNF6_CIS: Attagene CIS-FACTORIAL HepG2 Assay for human Hepatocyte Nuclear Factor 6 (HNF6) (AID 2282952); details: HepG2 Attagene cis-factorial HNF6 reporter transcription; actives raise or lower the signal
Summary of the method: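 HepG2 cells transiently transfected with cis-element-driven multiplexed reporter units measuring endogenous transcription factor activity. After 24 h exposure, reporter mRNA quantified by RT-PCR, FAM-labelled fragments and capillary electrophoresis; bidirectional fitting versus DMSO.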

[20] = ATG_M_61_CIS: Attagene CIS-FACTORIAL HepG2 Assay for M61 Transcription Factor (Internal Marker) (AID 2282937); details: HepG2 Attagene CIS-FACTORIAL M61 internal marker reporter; actives raise or lower the signal
Summary of the method: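 Human liver HepG2, transient MRTU transfection (cis promoter elements), 24 h compound. Total RNA → oligo(dT) RT → PCR → FAM label → HpaI → CE. Internal background marker; bidirectional fitting, DMSO = baseline.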

Measured: outcome

Sequence of Hepatocyte nuclear factor 3-beta (Homo sapiens) (Q9Y261 whole entry, looked up): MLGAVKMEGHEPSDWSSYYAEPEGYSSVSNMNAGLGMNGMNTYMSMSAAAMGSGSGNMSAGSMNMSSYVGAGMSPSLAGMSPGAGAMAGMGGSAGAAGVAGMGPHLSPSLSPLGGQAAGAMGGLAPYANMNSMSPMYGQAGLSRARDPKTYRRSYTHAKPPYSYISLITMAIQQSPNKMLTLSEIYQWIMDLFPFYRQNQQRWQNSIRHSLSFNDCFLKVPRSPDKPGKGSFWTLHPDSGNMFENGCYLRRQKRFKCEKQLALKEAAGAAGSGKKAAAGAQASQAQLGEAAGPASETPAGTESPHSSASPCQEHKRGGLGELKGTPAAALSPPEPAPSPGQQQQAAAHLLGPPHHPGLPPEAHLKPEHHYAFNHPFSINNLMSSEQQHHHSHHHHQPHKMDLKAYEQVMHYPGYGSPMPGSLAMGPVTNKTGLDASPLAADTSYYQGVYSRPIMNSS
Sequence of Heat shock factor protein 1 (Homo sapiens) (Q00613 whole entry, looked up, the tested form may be a part): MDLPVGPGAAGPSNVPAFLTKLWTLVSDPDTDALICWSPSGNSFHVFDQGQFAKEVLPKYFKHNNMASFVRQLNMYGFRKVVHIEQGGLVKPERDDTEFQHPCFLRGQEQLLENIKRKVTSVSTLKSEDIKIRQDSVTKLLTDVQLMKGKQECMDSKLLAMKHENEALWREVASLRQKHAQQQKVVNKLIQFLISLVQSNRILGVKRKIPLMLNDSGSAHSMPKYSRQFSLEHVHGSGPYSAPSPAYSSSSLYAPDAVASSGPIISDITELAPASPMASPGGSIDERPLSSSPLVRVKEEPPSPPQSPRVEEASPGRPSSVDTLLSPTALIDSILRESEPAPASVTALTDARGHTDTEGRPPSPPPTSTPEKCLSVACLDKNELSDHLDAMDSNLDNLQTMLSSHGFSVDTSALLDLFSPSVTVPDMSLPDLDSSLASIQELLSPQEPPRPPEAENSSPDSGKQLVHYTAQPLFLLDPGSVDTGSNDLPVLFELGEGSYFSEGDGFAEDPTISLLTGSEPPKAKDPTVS
Sequence of Hepatocyte nuclear factor 6 (Homo sapiens) (Q9UBC0 whole entry, looked up, the tested form may be a part): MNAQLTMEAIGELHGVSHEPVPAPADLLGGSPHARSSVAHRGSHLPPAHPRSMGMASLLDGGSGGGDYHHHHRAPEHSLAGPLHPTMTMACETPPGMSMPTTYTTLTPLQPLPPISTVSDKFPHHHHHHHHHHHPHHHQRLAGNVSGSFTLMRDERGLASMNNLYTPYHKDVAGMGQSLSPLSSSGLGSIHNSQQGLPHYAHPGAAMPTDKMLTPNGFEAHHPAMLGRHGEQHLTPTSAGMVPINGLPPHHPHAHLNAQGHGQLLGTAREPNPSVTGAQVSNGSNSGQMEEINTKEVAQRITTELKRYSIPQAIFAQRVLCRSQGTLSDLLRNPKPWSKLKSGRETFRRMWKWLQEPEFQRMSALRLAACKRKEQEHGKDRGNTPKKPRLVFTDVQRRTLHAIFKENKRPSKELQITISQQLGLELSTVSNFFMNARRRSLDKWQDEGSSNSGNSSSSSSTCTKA
Sequence of Hypoxia-inducible factor 1-alpha (Homo sapiens) (Q16665 whole entry, looked up, the tested form may be a part): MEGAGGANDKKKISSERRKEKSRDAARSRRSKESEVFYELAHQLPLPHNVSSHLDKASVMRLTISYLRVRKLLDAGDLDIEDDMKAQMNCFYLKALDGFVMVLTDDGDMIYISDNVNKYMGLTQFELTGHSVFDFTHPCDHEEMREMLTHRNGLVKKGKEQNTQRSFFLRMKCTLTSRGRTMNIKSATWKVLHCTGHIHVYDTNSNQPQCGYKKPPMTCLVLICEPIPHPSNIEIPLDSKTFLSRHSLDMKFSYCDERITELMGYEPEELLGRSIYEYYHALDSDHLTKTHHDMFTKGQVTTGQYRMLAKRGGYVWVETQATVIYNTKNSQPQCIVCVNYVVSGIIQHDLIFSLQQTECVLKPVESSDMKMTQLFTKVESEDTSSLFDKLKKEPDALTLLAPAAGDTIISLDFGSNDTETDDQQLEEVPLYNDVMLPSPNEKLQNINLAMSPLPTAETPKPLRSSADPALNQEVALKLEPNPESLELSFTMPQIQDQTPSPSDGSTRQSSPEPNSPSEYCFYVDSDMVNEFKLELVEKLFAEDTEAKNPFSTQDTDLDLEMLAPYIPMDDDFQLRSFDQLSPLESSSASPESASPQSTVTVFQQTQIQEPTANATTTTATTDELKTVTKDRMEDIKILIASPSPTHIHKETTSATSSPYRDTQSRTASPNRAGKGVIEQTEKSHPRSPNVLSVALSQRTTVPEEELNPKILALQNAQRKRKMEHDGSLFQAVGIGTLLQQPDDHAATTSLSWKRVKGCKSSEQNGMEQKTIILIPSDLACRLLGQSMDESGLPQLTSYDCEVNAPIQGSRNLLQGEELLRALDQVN
Sequence of Bile acid receptor (Homo sapiens) (Q96RI1 whole entry, looked up): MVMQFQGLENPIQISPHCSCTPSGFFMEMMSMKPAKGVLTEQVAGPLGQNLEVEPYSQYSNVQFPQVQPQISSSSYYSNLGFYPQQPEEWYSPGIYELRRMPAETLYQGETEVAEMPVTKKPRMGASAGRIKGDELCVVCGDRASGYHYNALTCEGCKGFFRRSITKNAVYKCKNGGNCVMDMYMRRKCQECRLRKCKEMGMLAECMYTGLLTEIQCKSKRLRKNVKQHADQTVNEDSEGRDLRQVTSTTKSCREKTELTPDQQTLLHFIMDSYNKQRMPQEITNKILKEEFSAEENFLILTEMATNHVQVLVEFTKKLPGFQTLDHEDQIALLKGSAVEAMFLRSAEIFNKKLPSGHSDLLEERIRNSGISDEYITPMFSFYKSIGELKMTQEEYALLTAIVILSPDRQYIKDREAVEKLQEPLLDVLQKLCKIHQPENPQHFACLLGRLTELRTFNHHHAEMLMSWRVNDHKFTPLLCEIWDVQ

CCCCCCCCCCOS(=O)(=O)O
not listed: [17] | [18] | [19] | [20]
inactive: all other assays above

CCCCCCCCO[C@@H]1O[C@H](CO)[C@@H](O)[C@H](O)[C@H]1O
not listed: [16] | [20]
inactive: all other assays above

Cc1c(C)c([N+](=O)[O-])c(C(C)(C)C)c([N+](=O)[O-])c1C
not listed: [10] | [16] | [17] | [20]
inactive: all other assays above

CCC(C)(C)C1CCCCC1OC(C)=O (configuration not stated)
not listed: [4] | [10] | [17]
inactive: all other assays above
